These results are taken from PubChem BioAssay AID1021 (Emory University Molecular Libraries Screening Center, 2008).

As usually defined, the inhibition is the change of the read-out against control, counted positive when it falls.

Among all 220,000 compounds or so, about 2,100 (0.95%) were called active.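 How the source made its calls: active means compounds that cut the binding signal by more than half at the single screening dose; inactive means the rest.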 The entries come from a sample that favours actives as a whole.

For this assay, the target named is Induced myeloid leukemia cell differentiation protein Mcl-1 (Homo sapiens) (UniProt Q07820). Put plainly: Mcl-1/Bid binding inhibitors, primary screen, biochemical, TR-FRET, 1536-well (AID 1021).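 Further: His-tagged Mcl-1 with europium anti-His antibody binding Bid BH3 peptide; 0% = Mcl-1 plus peptide wells and 100% = peptide-only wells.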 The conditions noted are these: TR-FRET Mcl-1/Bid-Dy647 peptide binding, at 21.7 µM, hits give high values. On the technique in general: In TR-FRET formats the signal depends on donor and acceptor labels being close together.
Induced myeloid leukemia cell differentiation protein Mcl-1 (Homo sapiens), sequence (Q07820 whole entry, looked up): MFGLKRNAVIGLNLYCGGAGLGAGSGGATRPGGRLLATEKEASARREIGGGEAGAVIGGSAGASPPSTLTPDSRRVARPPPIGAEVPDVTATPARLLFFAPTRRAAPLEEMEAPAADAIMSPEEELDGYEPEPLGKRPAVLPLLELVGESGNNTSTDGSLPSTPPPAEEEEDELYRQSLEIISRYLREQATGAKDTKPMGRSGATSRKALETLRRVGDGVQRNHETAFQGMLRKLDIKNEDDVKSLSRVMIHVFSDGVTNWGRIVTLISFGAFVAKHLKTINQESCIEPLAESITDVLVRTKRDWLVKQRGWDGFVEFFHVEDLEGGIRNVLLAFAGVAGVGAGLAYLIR
Consider `Cc1c(C=O)c2ccccc2n1CC(=O)O`, for which the inhibition was -7.49% (inactive).
`O=C(C1CCCO1)N(c1ccc(F)cc1)C1C=CS(=O)(=O)C1` (stereo unspecified): the inhibition was -15.9% (inactive).
`Nc1nnc(SCC(=O)NC2CCCc3ccccc32)s1` (stereo unspecified): the inhibition was -21.1% (inactive).
Turning to `COC(=O)CN1C(=O)C(O)=C(C(C)=O)C1c1ccc([N+](=O)[O-])cc1` (stereo unspecified), the inhibition was -31.9% (inactive).
Take `O=C(Nc1ccc(Cl)cc1)N1CCc2[nH]c3ccccc3c2C1`: the inhibition was 83.8% (active).
For the compound `COc1ccc(CN2CCCC(CNC(=O)c3ccc(F)cc3)C2)cc1OC` (stereo unspecified), the inhibition was -22.9% (inactive).
With `CC(C)CC(=O)NC(=S)NNC(=O)c1cccc([N+](=O)[O-])c1` the figure was -73.3% (inactive); with `O=S(=O)(c1cccc(-c2nnc(SC(F)F)n2-c2ccccc2)c1)N1CCCCC1`, 91.8% (active).
Turning to `COc1ccc(-c2csc3ncnc(Oc4ccc5c(C)cc(=O)oc5c4)c23)cc1`, the inhibition was 63.3% (active).
Then `COc1c(C=O)c(CCN(C)C(=O)c2ccc(F)cc2)cc2c1OCO2`, with 0.65% (inactive); and `C#CCOCCOCCOCCNc1nc(N2CCN(C(=O)[C@H](Cc3ccc(O)cc3)n3cc(C(N)CC(C)C)nn3)CC2)nc(N2CCN(C(=O)[C@H](CCC(=O)O)n3cc(C(N)[C@H](C)CC)nn3)CC2)n1` (stereo partly specified), with 2.45% (inactive).
In the case of `CC(C)C(=O)N1CCC2(CC1)Oc1ccc(F)cc1C(=O)C21CC(c2ccccc2)=NO1` (stereo unspecified), the inhibition was -8.72% (inactive).
For the compound `S=C(NNC(=S)NC1CC2C=CC1C2)NC1CC2C=CC1C2` (stereo unspecified), the inhibition is -96.2% (inactive).
In the case of `CC(NC(=O)COC(=O)c1ccc2c(c1)OCO2)c1ccccc1` (stereo unspecified), the inhibition is -4.79% (inactive).
`Clc1ccccc1CSc1nnc(-c2ccco2)c(-c2ccco2)n1`: the inhibition is 99.3% (active).
As for `COC(=O)C1=C(N)Oc2cc(C)[nH]c(=O)c2C1c1ccc(Cl)cc1` (stereo unspecified), the inhibition is -43.4% (inactive).
As for `CCOC(=O)c1cnc2[nH]c3ccccc3n2c1=O`, the inhibition is 10.7% (inactive).
With `O=[N+]([O-])C(=c1ccc2c(c1)N1C3=C(CCCC3)CC3CCCCC31N=2)[N+](=O)[O-]` (stereo unspecified), the inhibition was 78.9% (active).
Turning to `COc1ccccc1NC(=O)CSc1nc2sc(C)c(C)c2c(=O)n1Cc1ccco1`, the inhibition is -24.2% (inactive).
Then `CN(NC(=O)C1CC(=O)N(c2ccccc2)C1)C1=NS(=O)(=O)c2ccccc21` (stereo unspecified), with -8.25% (inactive); and `CCOC(=O)c1cnc(COc2ccccc2Cl)[nH]c1=O`, with 7.19% (inactive).
Regarding `COC(=O)NNC1=CC(=O)CC(C)(C)C1`, the inhibition is -13.6% (inactive).
For `CCOC(=O)/C(C#N)=C/c1cn(CCC(=O)O)nc1-c1ccc(Br)cc1`, the inhibition was 39.2% (inactive).
With `Cn1c(CSCC(=O)Nc2ccccc2)nnc1SCc1ccccc1` the figure was 1.29% (inactive); with `Cc1ccc(-c2cc(C(=O)NCc3cn(C)nc3C)c3cc(Br)ccc3n2)cc1`, 57.4% (active); with `COc1ccc(OC)c(Nc2nc3ccccc3n3cnnc23)c1`, -7.62% (inactive).
